For 18 compounds, AC50 and outcome results are on record in PubChem BioAssay (EPA / NIEHS).

The target in assay [1] is Serine/threonine-protein phosphatase PP1-alpha catalytic subunit (Homo sapiens) (UniProt P62136). The experiment in a line: NVS_ENZ_hPPP1CA: NovaScreen (NVS) Enzymatic Assay for human Protein Phosphatase 1 Aatalytic subunit Alpha (PPP1CA) (AID 2283200). Summed up:
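Recombinant enzyme activity read by fluorescence with electrophoretic mobility shift separating substrate from product, 1.33 h after dosing; loss of signal vs DMSO baseline. Primary screen in duplicate at 25 uM; actives retested in concentration-response up to 50 uM.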

Assay [2] addresses human Protein Tyrosine Phosphatase Non-receptor Type 1 (PTPN1), PTPN1 (gene 5770) (UniProt P18031). The experiment in a line: NVS_ENZ_hPTPN1: NovaScreen (NVS) Enzymatic Assay for human Protein Tyrosine Phosphatase Non-receptor Type 1 (PTPN1) (AID 2283201). Summed up:
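Cell-free fluorogenic-substrate activity assay on recombinant enzyme, read 1.33 h after dosing by fluorescence and electrophoretic mobility shift; loss of signal vs DMSO baseline. Primary screen in duplicate at 25 uM, hits then run in concentration-response up to 50 uM.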

Assay [3] deals with Tyrosine-protein phosphatase non-receptor type 11 (Homo sapiens) (UniProt Q06124). The experiment in a line: NVS_ENZ_hPTPN11: NovaScreen (NVS) Enzymatic Assay for human Protein Tyrosine Phosphatase Non-receptor Type 11 (PTPN11) (AID 2283202). Summed up:
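Recombinant human PTPN11 activity on a fluorescent substrate, with substrate/product separated by electrophoretic mobility shift; read 0.5 h after dosing, loss of signal vs DMSO. Duplicate 25 uM screen, then concentration-response up to 50 uM.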

For assay [4], the target named is human Phosphatase and Tensin Homolog (PTEN), PTEN (gene 5728) (UniProt P60484). The experiment in a line: NVS_ENZ_hPTEN: NovaScreen (NVS) Enzymatic Assay for human Phosphatase and Tensin Homolog (PTEN) (AID 2283203). Summed up:
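Cell-free recombinant human PTEN with fluorescent substrate; product separated by electrophoretic mobility shift and read by fluorescence 1 h after dosing. Primary screen in duplicate at 25 uM, actives followed in concentration series versus DMSO.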

In assay [5] the target is Tyrosine-protein phosphatase non-receptor type 12 (Homo sapiens) (UniProt Q05209). The experiment in a line: NVS_ENZ_hPTPN12: NovaScreen (NVS) Enzymatic Assay for human Protein Tyrosine Phosphatase Non-receptor Type 12 (PTPN12) (AID 2283204). Summed up: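 Single-concentration duplicates (25 uM) preceded singleton concentration-response up to 50 uM for chemicals passing threshold. Cell-free recombinant PTPN12 activity was read 1.33 h after dosing via fluorescence after mobility-shift separation; loss of signal versus DMSO.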

Assay [6] concerns the target Tyrosine-protein phosphatase non-receptor type 13 (Homo sapiens) (UniProt Q12923). Kind of assay: NVS_ENZ_hPTPN13: NovaScreen (NVS) Enzymatic Assay for human Protein Tyrosine Phosphatase Non-receptor Type 13 (PTPN13) (AID 2283205). Summed up:
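Cell-free assay of recombinant human PTPN13 with a fluorescent substrate, product separated by electrophoretic mobility shift and read 0.5 h after dosing. Primary screen at 25 uM in duplicate, then concentration-response up to 50 uM. Loss of signal fitted against DMSO.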

In assay [7] the target is human Protein Tyrosine Phosphatase Non-receptor Type 9 (PTPN9), PTPN9 (gene 5780) (UniProt P43378). Kind of assay: NVS_ENZ_hPTPN9: NovaScreen (NVS) Enzymatic Assay for human Protein Tyrosine Phosphatase Non-receptor Type 9 (PTPN9) (AID 2283209). Summed up: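 Sf9-expressed enzyme in a cell-free assay, fluorescence read 1.33 h after dosing with mobility-shift separation of substrate and product. Tested at 25 uM in duplicate, then up to 50 uM; signal loss versus DMSO.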

The target of assay [8] is Tyrosine-protein phosphatase non-receptor type 14 (Homo sapiens) (UniProt Q15678). The experiment in a line: NVS_ENZ_hPTPN14: NovaScreen (NVS) Enzymatic Assay for human Protein Tyrosine Phosphatase Non-receptor Type 14 (PTPN14) (AID 2283206). Summed up:
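Cell-free recombinant human PTPN14 with fluorescent substrate, read 0.5 h after dosing by fluorescence and electrophoretic mobility shift separating substrate from product. Primary screen at 25 uM in duplicate; hits run to 50 uM maximum; loss of signal versus DMSO.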

In assay [9] the target is human Protein Tyrosine Phosphatase Non-receptor Type 2 (PTPN2), PTPN2 (gene 5771) (UniProt P17706). Kind of assay: NVS_ENZ_hPTPN2: NovaScreen (NVS) Enzymatic Assay for human Protein Tyrosine Phosphatase Non-receptor Type 2 (PTPN2) (AID 2283207). Here is the method: NVS_ENZ_hPTPN2 is a biochemical, single-readout assay that uses extracted gene-proteins in a cell-free assay. Measurements were taken 1 hour after chemical dosing in a 384-well plate.NVS_ENZ_hPTPN2 is one of one assay component(s) measured or calculated from the NVS_ENZ_hPTPN2 assay. It is designed to make measurements of enzyme activity, a form of enzyme reporter, as detected with fluorescence intensity signals by Fluorescence and electrophoretic mobility shift technology.Data from the assay component NVS_ENZ_hPTPN2 was analyzed into 1 assay endpoint. This assay endpoint, NVS_ENZ_hPTPN2, was analyzed in the positive analysis fitting direction relative to DMSO as the negative control and baseline of activity. Using a type of enzyme reporter, loss-of-signal activity can be used to understand changes in the enzymatic activity as they relate to the gene PTPN2. Furthermore, this assay endpoint can be referred to as a primary readout, because this assay has produced multiple assay endpoints where this one serves a enzymatic activity function. To generalize the intended target to other relatable targets, this assay endpoint is annotated to the phosphatase intended target family, where the subfamily is non-receptor tyrosine phosphatase.
Binding assays used specific radioligands (tritiated, iodinated) with non-radioactive competitive displacement ligands in agonist or antagonist protocols (as indicated) and various reference compounds and inhibitors to titrate specific binding to receptors and transporters. Most enzyme assays (CYPs, kinases, phosphatases, proteases, HDACs) used recombinant protein and specific substrates (fluorescence mostly, some colorimetric and radioactive) and inhibitors, followed by a biochemical separation of substrate and product. All assays for the biochemical HTS were initially run in duplicate at a single concentration (10 uM for CYP450 assays and 25 uM for all others). […] Each assay was run with positive and negative controls, and concurrent controls on every plate. […]

The target in assay [10] is human Protein Tyrosine Phosphatase Non-receptor Type 4 (PTPN4), PTPN4 (gene 5775) (UniProt P29074). Kind of assay: NVS_ENZ_hPTPN4: NovaScreen (NVS) Enzymatic Assay for human Protein Tyrosine Phosphatase Non-receptor Type 4 (PTPN4) (AID 2283208). Summed up: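 Cell-free assay of PTPN4 expressed in Sf9 cells, using a fluorescent substrate with product separated by mobility shift; read 1.33 h after dosing. Single-point screen at 25 uM, then concentration-response up to 50 uM. Loss of signal relative to DMSO.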

Each structure is given as a SMILES string. Results filed as inconclusive are left out. The source made the active and inactive calls. How the source made its calls: active means hit-call score of the fitted dose curve at least 0.9, where 1 is the maximum; inconclusive means response in the unintended direction; inactive means score below 0.9.

Sequence of human Protein Tyrosine Phosphatase Non-receptor Type 1 (PTPN1), PTPN1 (gene 5770) (P18031 whole entry, looked up): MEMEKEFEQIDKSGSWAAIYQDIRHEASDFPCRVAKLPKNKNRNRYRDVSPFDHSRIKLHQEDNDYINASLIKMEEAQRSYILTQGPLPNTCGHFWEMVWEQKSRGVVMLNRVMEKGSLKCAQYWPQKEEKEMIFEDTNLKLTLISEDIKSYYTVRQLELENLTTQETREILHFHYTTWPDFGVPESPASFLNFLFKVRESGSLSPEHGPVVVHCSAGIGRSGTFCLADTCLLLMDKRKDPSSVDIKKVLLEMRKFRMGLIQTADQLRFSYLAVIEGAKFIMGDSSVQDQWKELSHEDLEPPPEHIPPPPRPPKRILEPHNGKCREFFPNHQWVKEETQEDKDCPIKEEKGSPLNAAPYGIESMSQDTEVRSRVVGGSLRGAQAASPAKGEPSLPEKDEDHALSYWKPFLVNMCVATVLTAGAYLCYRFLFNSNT
Sequence of Tyrosine-protein phosphatase non-receptor type 11 (Homo sapiens) (Q06124 whole entry, looked up): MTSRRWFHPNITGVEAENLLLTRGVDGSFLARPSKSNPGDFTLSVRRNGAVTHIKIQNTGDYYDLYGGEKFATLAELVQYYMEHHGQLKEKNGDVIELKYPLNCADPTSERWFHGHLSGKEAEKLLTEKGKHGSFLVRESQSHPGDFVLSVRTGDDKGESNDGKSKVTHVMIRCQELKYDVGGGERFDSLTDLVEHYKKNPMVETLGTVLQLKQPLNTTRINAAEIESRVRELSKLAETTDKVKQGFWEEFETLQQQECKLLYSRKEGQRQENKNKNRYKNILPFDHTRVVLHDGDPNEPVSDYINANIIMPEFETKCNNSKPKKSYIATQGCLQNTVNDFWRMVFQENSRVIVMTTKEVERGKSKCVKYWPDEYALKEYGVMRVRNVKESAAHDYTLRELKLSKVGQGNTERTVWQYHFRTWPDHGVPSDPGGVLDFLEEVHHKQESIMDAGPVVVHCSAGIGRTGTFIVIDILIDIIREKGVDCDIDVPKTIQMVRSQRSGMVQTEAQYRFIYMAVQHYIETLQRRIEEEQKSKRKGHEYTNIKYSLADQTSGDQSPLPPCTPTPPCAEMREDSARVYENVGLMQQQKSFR
Sequence of human Phosphatase and Tensin Homolog (PTEN), PTEN (gene 5728) (P60484 whole entry, looked up): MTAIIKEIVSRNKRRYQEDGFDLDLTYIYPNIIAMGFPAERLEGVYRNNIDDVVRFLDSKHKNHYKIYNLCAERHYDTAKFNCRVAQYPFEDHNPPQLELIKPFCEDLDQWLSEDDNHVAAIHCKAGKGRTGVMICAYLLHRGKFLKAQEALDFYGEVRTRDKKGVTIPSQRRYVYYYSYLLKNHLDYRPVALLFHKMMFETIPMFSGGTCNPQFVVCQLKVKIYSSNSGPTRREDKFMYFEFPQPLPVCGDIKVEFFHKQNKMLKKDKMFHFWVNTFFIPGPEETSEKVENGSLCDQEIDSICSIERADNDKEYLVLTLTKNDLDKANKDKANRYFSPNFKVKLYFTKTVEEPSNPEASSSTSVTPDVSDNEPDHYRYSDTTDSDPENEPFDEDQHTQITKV
Sequence of human Protein Tyrosine Phosphatase Non-receptor Type 2 (PTPN2), PTPN2 (gene 5771) (P17706 whole entry, looked up): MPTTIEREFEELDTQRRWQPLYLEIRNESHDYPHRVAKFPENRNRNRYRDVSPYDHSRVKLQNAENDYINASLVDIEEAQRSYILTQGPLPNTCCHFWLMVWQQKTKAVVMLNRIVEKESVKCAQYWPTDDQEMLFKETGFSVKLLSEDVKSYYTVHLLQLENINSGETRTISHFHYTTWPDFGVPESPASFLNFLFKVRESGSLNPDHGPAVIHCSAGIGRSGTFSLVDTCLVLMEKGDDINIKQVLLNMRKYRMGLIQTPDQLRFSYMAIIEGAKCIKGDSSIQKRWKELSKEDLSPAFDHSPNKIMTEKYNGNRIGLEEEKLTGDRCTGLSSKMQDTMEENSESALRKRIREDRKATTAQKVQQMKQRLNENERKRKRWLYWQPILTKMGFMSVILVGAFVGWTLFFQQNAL
Sequence of Tyrosine-protein phosphatase non-receptor type 12 (Homo sapiens) (Q05209 whole entry, looked up): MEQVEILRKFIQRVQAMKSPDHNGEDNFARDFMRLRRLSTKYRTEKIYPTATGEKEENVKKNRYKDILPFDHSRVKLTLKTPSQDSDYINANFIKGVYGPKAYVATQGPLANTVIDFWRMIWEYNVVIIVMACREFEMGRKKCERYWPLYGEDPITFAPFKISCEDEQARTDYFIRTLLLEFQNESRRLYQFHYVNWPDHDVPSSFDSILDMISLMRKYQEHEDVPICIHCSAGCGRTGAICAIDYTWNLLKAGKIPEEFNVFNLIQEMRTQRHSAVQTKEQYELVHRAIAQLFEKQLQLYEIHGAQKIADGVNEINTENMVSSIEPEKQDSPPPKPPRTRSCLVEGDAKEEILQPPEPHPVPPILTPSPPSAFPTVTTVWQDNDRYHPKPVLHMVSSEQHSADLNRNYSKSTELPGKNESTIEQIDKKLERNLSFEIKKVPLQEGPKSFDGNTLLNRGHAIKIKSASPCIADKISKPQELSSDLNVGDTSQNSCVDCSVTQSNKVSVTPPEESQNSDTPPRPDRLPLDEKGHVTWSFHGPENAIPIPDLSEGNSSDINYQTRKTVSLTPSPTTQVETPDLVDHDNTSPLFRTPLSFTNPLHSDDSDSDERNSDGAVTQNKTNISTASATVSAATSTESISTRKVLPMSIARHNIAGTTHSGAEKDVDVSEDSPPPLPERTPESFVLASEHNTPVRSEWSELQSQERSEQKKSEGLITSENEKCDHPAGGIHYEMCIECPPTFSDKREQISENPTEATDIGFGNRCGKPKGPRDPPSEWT
Sequence of human Protein Tyrosine Phosphatase Non-receptor Type 9 (PTPN9), PTPN9 (gene 5780) (P43378 whole entry, looked up): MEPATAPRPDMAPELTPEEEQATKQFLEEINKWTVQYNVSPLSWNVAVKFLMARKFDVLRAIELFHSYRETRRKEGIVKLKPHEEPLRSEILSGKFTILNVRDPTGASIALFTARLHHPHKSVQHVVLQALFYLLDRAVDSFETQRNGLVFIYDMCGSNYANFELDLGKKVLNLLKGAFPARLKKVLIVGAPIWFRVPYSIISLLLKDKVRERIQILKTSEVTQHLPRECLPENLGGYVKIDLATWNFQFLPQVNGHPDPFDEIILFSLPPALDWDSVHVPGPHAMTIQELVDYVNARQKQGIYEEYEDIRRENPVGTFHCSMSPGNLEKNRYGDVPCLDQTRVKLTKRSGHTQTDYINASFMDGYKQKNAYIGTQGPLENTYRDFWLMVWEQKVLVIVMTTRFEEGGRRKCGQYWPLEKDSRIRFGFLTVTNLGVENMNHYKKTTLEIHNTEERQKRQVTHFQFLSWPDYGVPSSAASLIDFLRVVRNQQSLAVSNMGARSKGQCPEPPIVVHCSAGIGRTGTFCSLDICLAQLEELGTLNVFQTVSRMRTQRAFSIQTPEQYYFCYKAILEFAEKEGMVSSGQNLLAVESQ
Sequence of Serine/threonine-protein phosphatase PP1-alpha catalytic subunit (Homo sapiens) (P62136 whole entry, looked up): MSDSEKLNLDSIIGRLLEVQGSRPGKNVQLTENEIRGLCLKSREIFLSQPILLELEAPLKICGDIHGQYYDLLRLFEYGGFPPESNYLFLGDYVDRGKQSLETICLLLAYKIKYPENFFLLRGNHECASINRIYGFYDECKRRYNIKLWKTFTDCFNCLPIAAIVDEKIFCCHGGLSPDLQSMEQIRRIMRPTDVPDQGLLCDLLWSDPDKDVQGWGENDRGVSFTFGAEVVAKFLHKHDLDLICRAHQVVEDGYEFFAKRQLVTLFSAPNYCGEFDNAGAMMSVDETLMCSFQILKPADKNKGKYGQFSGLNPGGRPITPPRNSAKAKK
Sequence of Tyrosine-protein phosphatase non-receptor type 14 (Homo sapiens) (Q15678 whole entry, looked up): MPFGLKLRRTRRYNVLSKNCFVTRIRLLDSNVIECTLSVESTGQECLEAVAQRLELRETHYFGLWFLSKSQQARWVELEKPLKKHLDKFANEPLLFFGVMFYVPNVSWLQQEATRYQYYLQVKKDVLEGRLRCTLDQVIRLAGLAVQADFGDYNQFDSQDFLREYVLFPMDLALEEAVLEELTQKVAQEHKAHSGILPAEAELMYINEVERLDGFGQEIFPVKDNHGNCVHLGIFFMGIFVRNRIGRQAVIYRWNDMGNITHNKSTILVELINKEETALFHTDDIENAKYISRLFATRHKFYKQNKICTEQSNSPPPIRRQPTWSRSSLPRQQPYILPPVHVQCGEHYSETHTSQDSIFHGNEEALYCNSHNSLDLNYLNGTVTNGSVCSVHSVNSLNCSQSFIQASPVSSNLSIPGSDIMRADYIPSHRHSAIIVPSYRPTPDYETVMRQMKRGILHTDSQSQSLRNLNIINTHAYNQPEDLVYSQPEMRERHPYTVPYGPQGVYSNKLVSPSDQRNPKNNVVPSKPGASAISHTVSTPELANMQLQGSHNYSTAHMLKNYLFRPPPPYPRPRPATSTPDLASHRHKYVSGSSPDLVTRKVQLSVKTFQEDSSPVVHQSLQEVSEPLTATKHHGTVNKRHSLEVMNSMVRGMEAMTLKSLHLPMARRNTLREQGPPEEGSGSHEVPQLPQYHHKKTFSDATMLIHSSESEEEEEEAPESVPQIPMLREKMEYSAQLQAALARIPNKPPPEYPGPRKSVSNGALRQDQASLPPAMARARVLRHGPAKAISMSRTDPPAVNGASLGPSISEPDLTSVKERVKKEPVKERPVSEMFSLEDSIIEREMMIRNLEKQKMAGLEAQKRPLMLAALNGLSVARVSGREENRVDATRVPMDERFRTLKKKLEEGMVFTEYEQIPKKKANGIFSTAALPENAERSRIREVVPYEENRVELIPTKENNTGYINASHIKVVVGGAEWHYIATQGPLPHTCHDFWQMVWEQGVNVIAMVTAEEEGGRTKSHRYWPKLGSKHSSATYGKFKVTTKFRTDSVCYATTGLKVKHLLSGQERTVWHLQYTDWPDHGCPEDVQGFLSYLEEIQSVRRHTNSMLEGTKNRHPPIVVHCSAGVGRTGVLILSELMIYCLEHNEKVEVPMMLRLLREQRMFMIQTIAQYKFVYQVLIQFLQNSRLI

In the case of `CCCCCCCCCCCCc1cccc(S(=O)(=O)O)c1`, the AC50 (commonly the concentration at which the activity in the assay is half-maximal) was 35.3 µM (active) in [1]; 14.8 µM (active) in assay [2]; 22.5 µM (active) in assay [3]; 12.9 µM (active) in [4]; 12.8 µM (active) in [5]; 22.7 µM (active) in assay [6]. For the same compound, the AC50 in assay [7] was 5.53 µM (active).

On to `Cc1cccc(OP(=O)(Oc2cccc(C)c2)Oc2cccc(C)c2)c1`, for which, in [4], the result was inactive.

As for `COc1nn(C(=O)NS(=O)(=O)c2ccccc2OC(F)(F)F)c(=O)n1C`, the AC50 in assay [3] is 13.3 µM (active); in assay [4], 9.29 µM (active); in assay [5], 5.64 µM (active).

In the case of `CC(C)O.CC(C)O.OCCN(CCO)CCO.OCCN(CCO)CCO.[Ti]`, the AC50 was 0.00438 µM (active) in assay [2]; 13.6 µM (active) in [3]; 0.493 µM (active) in [4]; 0.00439 µM (active) in assay [5]; 3.51 µM (active) in assay [6]; 0.00229 µM (active) in assay [8]. In addition, the AC50 in assay [9] is 0.00229 µM (active).

For the compound `CCCCCCCCCCCCOS(=O)(=O)O`, in assay [4], the AC50 is 21.6 µM (active). Moreover, in [9], the compound was classed as inactive.

`C[C@]12CC[C@@H](O)C[C@@H]1CC[C@@H]1[C@@H]2CC[C@]2(C)C(=O)CC[C@@H]12`: in [4], the call was inactive.

Regarding `Cc1ccccc1OP(=O)(Oc1ccccc1)Oc1ccccc1`, the AC50 in [4] was 44.9 µM (active).

Regarding `N#Cc1cccnc1`, the result in assay [2], in [3], in assay [4], in [5], in assay [9] and in assay [10] was inactive. Also, in [7], the compound was called inactive.

On to `COc1ccccc1N`, for which the AC50 in assay [1] is 14.8 µM (active).

`O=C1c2ccccc2C(=O)C1C(=O)C(c1ccccc1)c1ccc(Cl)cc1` (configuration not stated): the values for the AC50 in assay [3], in assay [4] and in assay [5] were 9.45 µM (active), 15.2 µM (active) and 20 µM (active), respectively.

On to `CC(C)(COCC1CO1)COCC1CO1` (configuration not stated), for which the call in [4] was inactive.

`CN(C)C(=S)S`: the compound was classed as inactive in assay [4].

In the case of `OC(Cc1ccccc1Cl)(Cn1[nH]cnc1=S)C1(Cl)CC1` (configuration not stated), in assay [4], the compound was called inactive.

For the compound `COCC(=O)N(c1c(C)cccc1C)[C@H](C)C(=O)OC`, the compound was classed as inactive in assay [4].

Consider `Clc1cccc(Cl)c1Cl`, for which the compound was called inactive in [4] and in assay [5].

Consider `Nc1c(Oc2ccccc2)cc(O)c2c1C(=O)c1ccccc1C2=O`, for which the outcome in assay [4] was inactive.

Take `CCCCC(CC)COC(=O)Cl` (configuration not stated): the AC50 in assay [4] is 4.14 µM (active).

For the compound `Cc1ccccc1OP(=O)(Oc1ccccc1C)Oc1ccccc1C`, the AC50 in assay [4] was 45.1 µM (active).
